Molecules are shown by their SMILES. Compounds without any hit were thinned out: in the full panel of roughly 83,000, 20% have a hit.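 96-well plates, one dose, 48 hours. Percent growth reported; active if below 10.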 A number with no mark means an inactive call. The source made the active and inactive calls.

This assay deals with HL-60(TB) leukemia. As to the kind of experiment: NCI-60 one-dose screen, 48 h (100 = growth as untreated, 0 = no growth, -100 = all killed). The note with it: 10 µM unless noted.
In the case of `C[C@@H]1C[C@H]2C(=O)O[C@@H](C)C(NC(=O)[C@H](Cc3cc(F)cc(F)c3)NC(=O)Nc3ccc(Cl)cc3F)C(=O)N3CCC[C@H]3C(=O)N3CCCC[C@H]3C(=O)N[C@@H](CO)C(=O)N2C1` (some centres not stated), the growth is 13.5%.

With `Fc1ccc(-c2cc3nc(C(Cl)Cl)nc(-c4ccc(F)cc4)n3n2)cc1`, the growth is -1.81% (active).

In the case of `CC(O)c1cc2ccccc2c(=O)o1` (configuration not stated), the growth is 102%.

Turning to `COc1ccc(OC)c(NC(=O)CCCCCCNC(=O)C(O)(O)C(F)(F)F)c1`, the growth was 10.6%.

Regarding `CC(C)=CCc1c(O)c(CC=C(C)C)c2c(c1O)C(=O)C1=C[C@@H]3C[C@H]4C(C)(C)O[C@@](C/C=C(\C)C(=O)O)(C3=O)[C@@]14O2`, the growth was -14.1% (active).

In the case of `CS(=O)(=O)Nc1cc(-c2ccc3ncc(C#N)c(NCc4ccccc4F)c3c2)cnc1Cl`, the growth is 5.25% (active).

`CCOC(=O)c1c(Nc2ccccc2)nn2c(-c3ccco3)c(C#N)cnc12`: the growth is 110%.

Turning to `Cc1c(F)cc(C(N)=O)cc1NCC(=O)Nc1ccc([N+](=O)[O-])cc1`, the growth is 132%.

`C/C(=N\NC(=O)/C=C/CC(=O)O)c1nnn(-c2ccc([N+](=O)[O-])cc2)c1C`: the growth is 98%.

For `CCNC(=O)Oc1ccc(/C(=C(/C)c2ccc(OC)cc2)c2ccc(OCCN3CCCCCC3)cc2)cc1`, the growth is 22.5%.

`COc1ccc2[nH]cc(-c3cc(N)n4nc(-c5c[nH]c6ccc(OC)cc56)cc4n3)c2c1`: the growth was -46.1% (active).

In the case of `O=C1Nc2ccccc2/C1=C/c1ccc(CO)n1-c1ccc(Cl)cc1`, the growth was 15.8%.

These data come from PubChem BioAssay (NCI).
